Values without a mark were called inactive. Entries that show only a call come without a potency. Active and inactive are the calls of the source. Calls follow the shape of the full dose curve.

The nature of this assay: G protein-coupled receptor (GPCR) small molecule agonists, calcium flux assay: HEK293 wild type cell line counter screen (AID 1920065). The note with it: HEK293 WT calcium flux, fluorescence, agonist mode; series mostly up to 57.6 µM. From the text:
U.S. Tox21 Program National Center for Advancing Translational Sciences [NCATS] Division of Preclinical Innovation [DPI] U.S. Environmental Protection Agency [EPA] National Institutes of Environmental Health Sciences [NIEHS] National Toxicology Program [NTP] U.S. Food and Drug Administration [FDA] Assay overview: The increased intracellular calcium release that occurred upon G protein-coupled receptor (GPCR) activation led to the frequent use of calcium flux assays to detect GPCR activation. For the purpose of studying and screening compounds that may activate GPCR, receptor-overexpressing models were typically generated using Hek293 wild-type (WT) cells. In order to eliminate the compounds that may have induced calcium release for non-specific activation, a counter-assay utilizing calcium flux on Hek293 WT cells was performed. The data were formulated in order to serve as a control for any calcium flux detection utilizing Hek293 cells with either GPCR overexpression or gene modification. The procurement of Hek293 WT cells from ATCC. Fluorescence intensity can be utilized to determine the activation of the compound in a calcium flux assay. As a counter control, this cell line was utilized to screen the Tox21 10K compound library.
Assay Protocol Summary: Hek293 cells were dispensed at 1500cells/4uL/well in 1536-well black wall/clear bottom plates using a multidrop dispenser. After the assay plates were incubated at a 37 C/5% CO2 incubator for 18 hours, 4 uL of Calcium Dye Solution was added to each well. The plates were incubated at 37 C for 1 hour. For agonist mode, 23 nL of compounds dissolved in DMSO, positive control (ATP) or DMSO only was transferred to the assay plate by a pin tool station. The fluorescence intensity in the plates was measured using FDSS 7000EX kinetic plate reader with a filter set of Ex/Em=480/540 for 3 min at 1 sec intervals. Each test compound was measured at 15 concentrations and in triplicates.
A general note: Calcium flux is commonly read through the fluorescence of an indicator in the cells.
As to `N=C(N)N1CCc2ccccc2C1`, the activation is -0.314% [at 5.23 µM].
As to `NC(=O)Nc1nc2ccccc2[nH]1`, the Potency result was “inactive”.
In the case of `Brc1c2ccccc2c(Br)c2ccccc12`, the activation was -0.151% [at 5.23 µM].
Consider `Cc1ccccc1C(=O)Nc1ccc(C(=O)N2CCCC(O)c3cc(Cl)ccc32)c(C)c1` (stereo not given), for which the Potency result is “inactive”.
Turning to `CC(C)NC[C@@H](O)COc1ccc(CC(N)=O)cc1`, the Potency entry is “inactive”.
In the case of `CNCc1ccc(NC(=O)c2c[nH]c3c2C(=O)CCC3)cc1`, the Potency result was “inactive”.
As to `Clc1ccc(Nc2nnc(Cc3ccncc3)c3ccccc23)cc1`, the Potency result is “inactive”.
On to `Cc1cc(NS(=O)(=O)c2ccc(N)cc2)no1`, for which the Potency result was “inactive”.
Consider `CC[C@H]1OC(=O)[C@H](C)[C@@H](O[C@H]2C[C@@](C)(OC)[C@@H](O)[C@H](C)O2)[C@H](C)[C@@H](O[C@@H]2O[C@H](C)C[C@H](N(C)C)[C@H]2O)[C@](C)(O)C[C@@H](C)/C(=N\OCOCCOC)[C@H](C)[C@@H](O)[C@]1(C)O`, for which the Potency result was “inactive”.
On to `NNc1nc(-c2ccc(N)cc2)cs1`, for which the Potency result was “inactive”.
Consider `Cc1ccccc1Br`, for which the Potency result is “inactive”.
Same read-out and setting: as for `O=C(O)c1ccc2cc(C(=O)O)ccc2c1`, the entry is “inactive”.
On the same count and under the same terms, next, `N[C@@H]1CONC1=O`: “inactive”; `O=C(Nc1ccc(S(=O)(=O)N2CCOCC2)cc1)c1cc(Cl)ccc1NS(=O)(=O)c1ccc(Cl)s1`: “inactive”.
`CC(C)CC(C)(C)C`: the Potency entry is “inactive”.
On to `OCCCS`, for which the Potency result was “inactive”.
For `Cc1ncc([N+](=O)[O-])n1CC(O)CCl` (stereo not given), the Potency result was “inactive”.
Still for that read-out and setting: as for `O=[N+]([O-])c1cccc(Cl)c1Cl`, the entry is “inactive”.
For the compound `O=[N+]([O-])c1ccc(O)c2ncccc12`, the Potency entry was “inactive”.
Turning to `N[C@@H](C(=O)N[C@@H]1C(=O)N2C(C(=O)O)=C(Cl)CS[C@H]12)c1ccccc1`, the activation is -0.0598% [at 5.23 µM].
Consider `CC/C=C\CCOC(C)OCC` (stereo not given), for which the Potency entry was “inactive”.
For the compound `O=c1[nH]c(=O)n([C@H]2C[C@H](O)[C@@H](CO)O2)cc1C(F)(F)F`, the Potency entry is “inactive”.
For `CC(C)N(C)C`, the Potency entry is “inactive”.
For `CC(C)=CC(C)(C)C`, the Potency result is “inactive”.
The same measure, in the same setting: as for `COc1cc(C(C)(C)C)c(O)c(C(C)(C)C)c1`, the entry is “inactive”.
Take `CCCCCCCC/C=C/CCCCCCCC1=NCCN1CCO`: the Potency entry is “inactive”.
In the case of `COC(C(=O)O)c1ccccc1` (stereo not given), the Potency entry was “inactive”.
Take `Oc1cccc2c(O)cccc12`: the Potency entry was “inactive”.
On the same count and under the same terms, next, `CC(CO)(CO)CO`: “inactive”; `FC1(F)C(F)(F)C(F)(F)C2(F)C(F)(F)C(F)(F)C(F)(F)C(F)(F)C2(F)C1(F)F` (stereo not given): “inactive”; `CCCCCCOc1ccccc1C(N)=O`: “inactive”.
For the compound `COc1cccc2sc(N)nc12`, the Potency entry was “inactive”.
Consider `O=C(O)CCCCCCCCCC(=O)O`, for which the Potency entry is “inactive”.
Take `Cn1c(=O)c2c(ncn2CCO)n(C)c1=O`: the Potency entry was “inactive”.
As for `CC1=Nc2ccccc2C1(C)C`, the Potency result is “inactive”.
Take `CCNC(=O)/C=C/c1cccc(Br)c1`: the Potency result is “inactive”.
On to `O=[N+]([O-])c1ccc(Nc2ccc(Nc3ccccc3)c(S(=O)(=O)O)c2)c([N+](=O)[O-])c1`, for which the Potency result was “inactive”.
Same read-out and setting: next, `CN1CCC(OC(c2ccccc2)c2ccccc2)CC1`: “inactive”; `Nc1ccn([C@@H]2O[C@H](CO)[C@@H](O)[C@@H]2O)c(=O)n1`: “inactive”; `CCN(Cc1ccncc1)C(=O)C(CO)c1ccccc1` (stereo not given): “inactive”.

Source of the values: PubChem BioAssay (Tox21).
